Assays:
Experiment in all cases: DAPPL (digital affinity profiling via proximity ligation, sequencing); 10 mM Tris-HCl pH 7.5, 50 mM NaCl, 1 mM DTT, 4% glycerol, room temperature, 30 min; GST-TFs on glutathione beads, 16-mer random dsDNA library, 0.1% formaldehyde crosslink after washing; high values mean tight binding
FEV = biological target: T1, FEV (Homo sapiens, UniProt Q99581 1-238); conditions: protein: recombinant; tags: N-terminal GST; dsDNA, one strand shown
T1 sequence: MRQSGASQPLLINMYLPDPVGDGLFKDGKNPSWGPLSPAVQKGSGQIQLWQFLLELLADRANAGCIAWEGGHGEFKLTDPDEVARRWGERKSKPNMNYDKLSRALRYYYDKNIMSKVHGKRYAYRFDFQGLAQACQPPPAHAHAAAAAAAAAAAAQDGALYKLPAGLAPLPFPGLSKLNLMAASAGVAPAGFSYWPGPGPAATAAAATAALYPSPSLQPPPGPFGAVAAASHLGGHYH
Method in brief: (§1)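 Human transcription factors carrying a GST fusion were produced in yeast, bound to glutathione beads, tagged with DNA barcodes and pooled together with a tag-only sample. Each pool was held with 200 nmole of a random double-stranded 16-mer DNA library in Tris/NaCl/DTT/glycerol buffer for 30 min at room temperature, then washed, crosslinked in 0.1% formaldehyde, proximity-ligated with BsaI/T4 ligase (1 h, 37 °C), PCR-amplified and sequenced on an Illumina NextSeq500. Binding signal is the read frequency of each hexamer for a given factor divided by its frequency in the tag-only sample.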

ETV5 = ETV5 (Homo sapiens, UniProt P41161 1-510); conditions: protein: recombinant; tags: N-terminal GST; dsDNA, one strand shown
ETV5, sequence (P41161 whole entry): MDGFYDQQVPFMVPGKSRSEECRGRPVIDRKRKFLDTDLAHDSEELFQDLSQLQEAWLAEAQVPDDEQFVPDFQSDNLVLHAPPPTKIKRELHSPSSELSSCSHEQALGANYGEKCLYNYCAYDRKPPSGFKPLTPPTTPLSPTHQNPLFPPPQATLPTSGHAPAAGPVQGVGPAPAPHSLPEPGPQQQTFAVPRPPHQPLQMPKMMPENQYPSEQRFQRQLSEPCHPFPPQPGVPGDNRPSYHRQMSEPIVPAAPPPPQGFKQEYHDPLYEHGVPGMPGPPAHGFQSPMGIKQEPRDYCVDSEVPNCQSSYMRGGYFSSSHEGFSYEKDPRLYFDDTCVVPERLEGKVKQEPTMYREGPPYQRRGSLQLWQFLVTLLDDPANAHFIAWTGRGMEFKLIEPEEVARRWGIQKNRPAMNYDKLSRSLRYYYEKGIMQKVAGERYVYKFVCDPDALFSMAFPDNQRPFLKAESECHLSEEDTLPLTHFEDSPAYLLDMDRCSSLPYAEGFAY
Method in brief: as §1

HSF1 = HSF1 (Homo sapiens, UniProt Q00613 1-529); conditions: protein: recombinant; tags: N-terminal GST; chain copies: 3; dsDNA, one strand shown
HSF1, sequence (Q00613 whole entry): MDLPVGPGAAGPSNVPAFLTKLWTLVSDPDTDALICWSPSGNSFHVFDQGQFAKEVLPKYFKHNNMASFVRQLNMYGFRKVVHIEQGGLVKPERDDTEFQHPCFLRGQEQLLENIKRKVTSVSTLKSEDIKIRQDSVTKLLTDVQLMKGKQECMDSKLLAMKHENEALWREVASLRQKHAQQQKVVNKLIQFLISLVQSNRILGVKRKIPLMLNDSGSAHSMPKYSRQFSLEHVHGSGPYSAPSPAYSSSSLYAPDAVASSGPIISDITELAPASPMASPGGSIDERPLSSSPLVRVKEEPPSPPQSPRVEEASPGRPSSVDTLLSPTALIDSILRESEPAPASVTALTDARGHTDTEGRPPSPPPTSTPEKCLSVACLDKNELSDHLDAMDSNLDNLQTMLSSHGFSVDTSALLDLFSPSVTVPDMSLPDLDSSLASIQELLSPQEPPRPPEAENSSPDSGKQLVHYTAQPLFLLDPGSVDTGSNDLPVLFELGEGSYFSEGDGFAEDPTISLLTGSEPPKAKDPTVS
Method in brief: as §1

SPIC = biological target: T2, SPIC (Homo sapiens, UniProt Q8N5J4 1-248); conditions: protein: recombinant; tags: N-terminal GST; dsDNA, one strand shown
T2 sequence: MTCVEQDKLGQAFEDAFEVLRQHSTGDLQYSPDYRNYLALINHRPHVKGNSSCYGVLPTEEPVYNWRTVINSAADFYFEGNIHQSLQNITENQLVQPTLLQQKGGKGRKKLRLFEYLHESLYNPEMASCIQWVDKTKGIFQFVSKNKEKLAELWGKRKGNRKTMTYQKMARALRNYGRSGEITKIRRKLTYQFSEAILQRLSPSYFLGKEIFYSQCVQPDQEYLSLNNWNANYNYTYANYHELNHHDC
Method in brief: as §1

ELF4 = ELF4 (Homo sapiens, UniProt Q99607 1-663); conditions: protein: recombinant; tags: N-terminal GST; dsDNA, one strand shown
ELF4, sequence (Q99607 whole entry): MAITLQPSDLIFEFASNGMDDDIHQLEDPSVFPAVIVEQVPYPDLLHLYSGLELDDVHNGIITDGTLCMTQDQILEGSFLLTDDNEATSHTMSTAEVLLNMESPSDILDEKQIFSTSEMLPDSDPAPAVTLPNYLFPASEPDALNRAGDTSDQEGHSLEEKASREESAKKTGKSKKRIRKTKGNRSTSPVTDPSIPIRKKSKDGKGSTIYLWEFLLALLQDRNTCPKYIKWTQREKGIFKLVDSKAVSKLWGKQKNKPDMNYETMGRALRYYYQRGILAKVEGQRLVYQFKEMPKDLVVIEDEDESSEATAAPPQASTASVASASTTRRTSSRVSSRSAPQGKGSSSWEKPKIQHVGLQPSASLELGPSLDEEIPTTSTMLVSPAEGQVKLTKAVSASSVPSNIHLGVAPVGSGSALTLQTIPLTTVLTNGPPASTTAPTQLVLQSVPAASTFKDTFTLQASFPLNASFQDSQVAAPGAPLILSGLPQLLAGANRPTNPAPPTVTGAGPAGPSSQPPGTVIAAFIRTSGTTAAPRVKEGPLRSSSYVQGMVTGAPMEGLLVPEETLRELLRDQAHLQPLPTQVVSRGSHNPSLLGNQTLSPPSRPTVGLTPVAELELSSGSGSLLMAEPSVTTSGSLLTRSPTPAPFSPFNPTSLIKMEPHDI
Method in brief: as §1

ELK4 = biological target: T3, ELK4 (Homo sapiens, UniProt P28324-2 1-405); conditions: protein: recombinant; tags: N-terminal GST; dsDNA, one strand shown
T3 sequence: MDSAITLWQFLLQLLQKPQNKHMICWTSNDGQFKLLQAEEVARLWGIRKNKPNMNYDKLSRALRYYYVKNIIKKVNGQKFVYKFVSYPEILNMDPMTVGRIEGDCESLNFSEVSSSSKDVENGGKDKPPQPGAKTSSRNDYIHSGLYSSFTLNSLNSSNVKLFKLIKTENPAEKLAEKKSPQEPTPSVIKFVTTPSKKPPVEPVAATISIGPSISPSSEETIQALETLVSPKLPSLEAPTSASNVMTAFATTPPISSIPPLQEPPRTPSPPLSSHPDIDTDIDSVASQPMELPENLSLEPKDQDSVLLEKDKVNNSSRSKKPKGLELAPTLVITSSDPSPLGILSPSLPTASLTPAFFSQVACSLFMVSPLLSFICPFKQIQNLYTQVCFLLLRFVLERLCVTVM
Method in brief: as §1

ETV2 = biological target: T4, ETV2 (Homo sapiens, UniProt O00321 1-342); conditions: protein: recombinant; tags: N-terminal GST; dsDNA, one strand shown
T4 sequence: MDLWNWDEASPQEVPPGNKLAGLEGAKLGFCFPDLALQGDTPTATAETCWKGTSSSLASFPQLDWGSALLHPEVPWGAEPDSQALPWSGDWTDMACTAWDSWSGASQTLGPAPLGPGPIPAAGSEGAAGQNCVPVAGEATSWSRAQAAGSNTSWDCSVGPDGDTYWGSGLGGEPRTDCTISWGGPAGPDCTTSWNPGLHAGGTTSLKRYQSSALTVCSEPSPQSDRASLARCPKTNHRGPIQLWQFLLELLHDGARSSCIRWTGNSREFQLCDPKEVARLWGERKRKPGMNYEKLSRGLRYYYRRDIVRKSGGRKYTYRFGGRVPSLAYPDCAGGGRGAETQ
Method in brief: as §1

ELF3 = biological target: T5, ELF3 (Homo sapiens, UniProt P78545 1-371); conditions: protein: recombinant; tags: N-terminal GST; dsDNA, one strand shown
T5 sequence: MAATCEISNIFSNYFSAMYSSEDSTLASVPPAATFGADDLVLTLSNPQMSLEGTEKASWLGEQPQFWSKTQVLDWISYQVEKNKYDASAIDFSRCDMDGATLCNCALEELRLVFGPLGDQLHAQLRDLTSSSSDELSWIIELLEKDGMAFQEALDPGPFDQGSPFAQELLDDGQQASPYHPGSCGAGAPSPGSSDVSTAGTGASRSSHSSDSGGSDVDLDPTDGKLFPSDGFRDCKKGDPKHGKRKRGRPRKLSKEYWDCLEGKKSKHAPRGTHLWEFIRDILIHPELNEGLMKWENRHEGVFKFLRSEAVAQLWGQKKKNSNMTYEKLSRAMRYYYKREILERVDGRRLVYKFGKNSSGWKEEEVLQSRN
Method in brief: as §1

CRX = CRX (Homo sapiens, UniProt O43186 1-299); conditions: protein: recombinant; tags: N-terminal GST; dsDNA, one strand shown
CRX, sequence (O43186 whole entry): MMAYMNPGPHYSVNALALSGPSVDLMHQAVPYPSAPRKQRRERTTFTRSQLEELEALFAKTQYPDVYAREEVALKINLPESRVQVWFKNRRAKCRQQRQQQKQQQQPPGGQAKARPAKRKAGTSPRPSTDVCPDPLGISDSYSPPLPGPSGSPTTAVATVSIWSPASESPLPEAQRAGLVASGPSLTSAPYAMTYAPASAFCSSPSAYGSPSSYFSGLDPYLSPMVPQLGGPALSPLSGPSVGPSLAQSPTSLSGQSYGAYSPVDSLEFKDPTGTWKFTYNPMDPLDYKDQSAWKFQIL
Method in brief: as §1

ETV1 = ETV1 (Homo sapiens, UniProt P50549 1-477); conditions: protein: recombinant; tags: N-terminal GST; dsDNA, one strand shown
ETV1, sequence (P50549 whole entry): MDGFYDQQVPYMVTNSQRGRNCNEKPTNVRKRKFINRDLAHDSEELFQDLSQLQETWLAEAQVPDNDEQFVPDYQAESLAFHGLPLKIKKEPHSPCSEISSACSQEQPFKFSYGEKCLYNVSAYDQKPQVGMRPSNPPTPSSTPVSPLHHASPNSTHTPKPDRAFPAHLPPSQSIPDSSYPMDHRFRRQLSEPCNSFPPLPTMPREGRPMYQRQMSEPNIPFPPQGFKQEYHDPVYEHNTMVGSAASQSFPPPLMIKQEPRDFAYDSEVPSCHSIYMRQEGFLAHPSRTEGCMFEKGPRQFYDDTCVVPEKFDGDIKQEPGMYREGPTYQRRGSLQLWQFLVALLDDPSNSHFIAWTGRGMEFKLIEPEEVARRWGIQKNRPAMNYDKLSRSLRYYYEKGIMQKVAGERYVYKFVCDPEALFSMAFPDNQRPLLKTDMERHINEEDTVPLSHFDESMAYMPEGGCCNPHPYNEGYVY
Method in brief: as §1

ERF = biological target: T6, ERF (Homo sapiens, UniProt P50548 1-548); conditions: protein: recombinant; tags: N-terminal GST; dsDNA, one strand shown
T6 sequence: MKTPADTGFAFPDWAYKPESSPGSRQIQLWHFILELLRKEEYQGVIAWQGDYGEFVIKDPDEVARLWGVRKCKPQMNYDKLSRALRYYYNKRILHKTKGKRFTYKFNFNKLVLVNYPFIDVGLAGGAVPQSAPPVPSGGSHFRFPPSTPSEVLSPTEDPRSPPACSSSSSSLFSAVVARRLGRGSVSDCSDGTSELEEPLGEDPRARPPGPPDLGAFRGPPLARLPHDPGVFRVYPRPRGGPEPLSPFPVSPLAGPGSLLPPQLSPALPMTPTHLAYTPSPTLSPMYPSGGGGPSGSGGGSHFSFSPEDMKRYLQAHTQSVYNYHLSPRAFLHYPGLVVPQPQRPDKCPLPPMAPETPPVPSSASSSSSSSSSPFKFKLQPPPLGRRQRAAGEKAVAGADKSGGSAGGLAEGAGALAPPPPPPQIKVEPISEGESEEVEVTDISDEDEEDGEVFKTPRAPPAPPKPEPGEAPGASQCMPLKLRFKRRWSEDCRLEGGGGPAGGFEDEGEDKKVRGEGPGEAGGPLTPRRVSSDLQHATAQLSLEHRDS
Method in brief: as §1

ETV3L = biological target: T7, ETV3L (Homo sapiens, UniProt Q6ZN32 1-361); conditions: protein: recombinant; tags: N-terminal GST; dsDNA, one strand shown
T7 sequence: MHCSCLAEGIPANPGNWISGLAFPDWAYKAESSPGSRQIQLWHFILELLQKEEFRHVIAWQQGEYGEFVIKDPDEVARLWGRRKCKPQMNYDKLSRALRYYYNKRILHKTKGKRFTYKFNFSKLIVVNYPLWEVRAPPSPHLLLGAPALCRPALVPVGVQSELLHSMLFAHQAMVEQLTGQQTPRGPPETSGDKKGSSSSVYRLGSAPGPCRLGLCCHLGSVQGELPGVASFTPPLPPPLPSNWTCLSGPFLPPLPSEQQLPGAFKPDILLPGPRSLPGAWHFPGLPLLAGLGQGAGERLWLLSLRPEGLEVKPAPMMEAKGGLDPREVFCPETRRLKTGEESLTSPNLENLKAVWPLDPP
Method in brief: as §1

ETS2 = biological target: T8, ETS2 (Homo sapiens, UniProt P15036 1-469); conditions: protein: recombinant; tags: N-terminal GST; dsDNA, one strand shown
T8 sequence: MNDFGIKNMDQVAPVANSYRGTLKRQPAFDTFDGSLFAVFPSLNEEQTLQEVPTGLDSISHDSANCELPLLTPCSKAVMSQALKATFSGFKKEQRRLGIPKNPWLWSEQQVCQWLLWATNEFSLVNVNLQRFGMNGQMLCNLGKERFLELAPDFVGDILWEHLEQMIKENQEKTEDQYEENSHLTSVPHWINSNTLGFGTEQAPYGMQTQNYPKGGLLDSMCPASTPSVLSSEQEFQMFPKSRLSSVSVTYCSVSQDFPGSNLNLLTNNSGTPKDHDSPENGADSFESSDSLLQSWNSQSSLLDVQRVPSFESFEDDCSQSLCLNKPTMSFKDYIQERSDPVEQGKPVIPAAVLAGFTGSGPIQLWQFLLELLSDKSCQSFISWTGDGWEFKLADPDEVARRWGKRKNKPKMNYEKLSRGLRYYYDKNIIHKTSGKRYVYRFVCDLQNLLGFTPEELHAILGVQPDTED
Method in brief: as §1

SPDEF = biological target: T9, SPDEF (Homo sapiens, UniProt O95238 1-335); conditions: protein: recombinant; tags: N-terminal GST; dsDNA, one strand shown
T9 sequence: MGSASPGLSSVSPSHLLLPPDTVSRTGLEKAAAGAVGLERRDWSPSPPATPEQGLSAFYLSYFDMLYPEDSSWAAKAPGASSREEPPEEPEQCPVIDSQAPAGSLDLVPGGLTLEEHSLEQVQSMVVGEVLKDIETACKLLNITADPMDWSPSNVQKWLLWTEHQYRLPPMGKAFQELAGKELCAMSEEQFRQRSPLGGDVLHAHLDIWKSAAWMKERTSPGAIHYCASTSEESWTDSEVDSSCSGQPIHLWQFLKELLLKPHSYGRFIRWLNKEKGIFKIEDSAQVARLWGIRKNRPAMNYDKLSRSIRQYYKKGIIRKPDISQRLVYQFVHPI
Method in brief: as §1

ETV7 = biological target: T10, ETV7 (Homo sapiens, UniProt Q9Y603 1-341); conditions: protein: recombinant; tags: N-terminal GST; dsDNA, one strand shown
T10 sequence: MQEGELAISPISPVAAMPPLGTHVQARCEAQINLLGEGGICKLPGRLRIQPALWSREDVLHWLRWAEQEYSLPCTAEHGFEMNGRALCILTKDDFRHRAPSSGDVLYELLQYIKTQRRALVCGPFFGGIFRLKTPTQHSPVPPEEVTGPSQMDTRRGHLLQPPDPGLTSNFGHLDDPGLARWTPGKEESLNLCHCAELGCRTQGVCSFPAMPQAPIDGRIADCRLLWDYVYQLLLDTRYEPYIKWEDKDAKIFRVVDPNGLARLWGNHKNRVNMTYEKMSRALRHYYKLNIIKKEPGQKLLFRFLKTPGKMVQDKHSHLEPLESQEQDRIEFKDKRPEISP
Method in brief: as §1

ELF5 = biological target: T11, ELF5 (Homo sapiens, UniProt Q9UKW6-2 1-255); conditions: protein: recombinant; tags: N-terminal GST; dsDNA, one strand shown
T11 sequence: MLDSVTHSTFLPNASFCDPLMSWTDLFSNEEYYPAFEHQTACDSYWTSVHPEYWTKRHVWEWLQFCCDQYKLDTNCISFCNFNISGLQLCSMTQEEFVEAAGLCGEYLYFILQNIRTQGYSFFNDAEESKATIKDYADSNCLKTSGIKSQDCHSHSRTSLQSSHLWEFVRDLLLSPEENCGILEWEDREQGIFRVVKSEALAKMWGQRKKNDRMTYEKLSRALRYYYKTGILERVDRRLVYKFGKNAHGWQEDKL
Method in brief: as §1

ETV3 = biological target: T12, ETV3 (Homo sapiens, UniProt P41162-2 1-143); conditions: protein: recombinant; tags: N-terminal GST; dsDNA, one strand shown
T12 sequence: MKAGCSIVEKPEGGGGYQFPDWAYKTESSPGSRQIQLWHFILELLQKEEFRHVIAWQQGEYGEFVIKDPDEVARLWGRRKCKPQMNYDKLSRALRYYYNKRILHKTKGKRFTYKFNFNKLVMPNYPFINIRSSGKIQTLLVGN
Method in brief: as §1

ETV6 = ETV6 (Homo sapiens, UniProt P41212 1-452); conditions: protein: recombinant; tags: N-terminal GST; dsDNA, one strand shown
ETV6, sequence (P41212 whole entry): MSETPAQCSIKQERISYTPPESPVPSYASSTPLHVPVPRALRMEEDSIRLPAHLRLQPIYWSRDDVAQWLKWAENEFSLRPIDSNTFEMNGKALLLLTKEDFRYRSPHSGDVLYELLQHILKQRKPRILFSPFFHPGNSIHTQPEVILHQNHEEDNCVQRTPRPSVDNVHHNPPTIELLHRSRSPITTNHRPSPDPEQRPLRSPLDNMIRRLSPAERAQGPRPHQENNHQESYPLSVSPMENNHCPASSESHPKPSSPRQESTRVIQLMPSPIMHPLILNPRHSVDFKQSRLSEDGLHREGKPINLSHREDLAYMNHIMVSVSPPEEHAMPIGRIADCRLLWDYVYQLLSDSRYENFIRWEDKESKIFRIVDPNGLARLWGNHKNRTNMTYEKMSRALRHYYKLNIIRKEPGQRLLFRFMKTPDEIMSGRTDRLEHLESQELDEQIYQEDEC
Method in brief: as §1

TTCACT was tested, and the binding signal (FEV) was 1.4 fold enrichment (6-mer frequency, TF over GST control), the binding signal (ETV5) was 1.31 fold enrichment (6-mer frequency, TF over GST control) and the binding signal (HSF1) was 1.13 fold enrichment (6-mer frequency, TF over GST control). The binding signal (SPIC) was 1.16 fold enrichment (6-mer frequency, TF over GST control), the binding signal (ELF4) was 1.34 fold enrichment (6-mer frequency, TF over GST control) and the binding signal (ELK4) was 1.42 fold enrichment (6-mer frequency, TF over GST control). The binding signal (ETV2) was 1.39 fold enrichment (6-mer frequency, TF over GST control), the binding signal (ELF3) was 1.2 fold enrichment (6-mer frequency, TF over GST control) and the binding signal (CRX) was 1.1 fold enrichment (6-mer frequency, TF over GST control). The binding signal (ETV1) was 1.33 fold enrichment (6-mer frequency, TF over GST control), the binding signal (ERF) was 1.42 fold enrichment (6-mer frequency, TF over GST control) and the binding signal (ETV3L) was 1.4 fold enrichment (6-mer frequency, TF over GST control). For the same sequence, the binding signal (ETS2) was 1.41 fold enrichment (6-mer frequency, TF over GST control), the binding signal (SPDEF) was 1.32 fold enrichment (6-mer frequency, TF over GST control) and the binding signal (ETV7) was 1.36 fold enrichment (6-mer frequency, TF over GST control). For the same sequence, the binding signal (ELF5) was 1.32 fold enrichment (6-mer frequency, TF over GST control), the binding signal (ETV3) was 1.3 fold enrichment (6-mer frequency, TF over GST control) and the binding signal (ETV6) was 1.23 fold enrichment (6-mer frequency, TF over GST control).

Source: publication PMC7862700, “An all-to-all approach to the identification of sequence-specific readers for epigenetic DNA modifications on cytosine”
